Source: PubChem (National Center for Advancing Translational Sciences (NCATS))
This is a sample that favours compounds with a hit; in the whole collection about 7.9% have one here.
HCMV antiviral: blocks human cytomegalovirus replication; HFF cells, HCMV-luciferase reporter, 72 h; hits give low values; activity change, negative = inhibition, % at 57.5 µM; AID 1259415; 4.5% of 410,000 active; in the data active means activity change below about -60%; inconclusive means no clear call, values can overlap the other calls; inactive means above about -39%
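Compounds were evaluated in HFFs infected with an HCMV luciferase reporter virus (MOI 1 PFU/cell). Luciferase in lysates collected 72 h post infection served as the replication measure.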
MARV entry inh: Marburg virus entry inhibition; Marburg virus pseudotyped entry inhibition, cell reporter; Potency, µM (series often up to 37.8 µM), hits mostly inhibitors; 1.8% of 300,000 active; AID 540276; calls by dose curve; tested in HEK293 cells
Lassa entry inh: Lassa virus entry inhibition; Lassa virus pseudotype entry inhibition, cell reporter; Potency, µM (top dose mostly 37.9 µM), actives largely listed as inhibitors; 1.2% of 300,000 active; calls by dose curve; tested in HEK293 cells; further: nearly all actives have a fitted effect of over 50% in size
FMDV inh: foot and mouth disease virus antiviral activity. FMDV antiviral cell-based qHTS. Potency, µM (doses to about 57.9 µM), most hits filed as inhibitors. 1.2% of 410,000 active. AID 1159524; calls by dose curve; tested in HEK293T cells; further: read-out not given here; nearly all actives have a fitted effect of over 45% in size
HCV inhibitor: HCV inhibition. Potency, µM (doses to about 41.8 µM), actives largely listed as inhibitors. Huh7.5.1 HCVcc-Cre infection, luciferase reporter, 44 h. 3.4% of 340,000 active; active means well fitted inhibition curve with a large enough effect; inconclusive means small, poorly fitted or top-dose-only effect, or another doubt; inactive means no such curve, though single readings can be large or run the other way
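HCVcc-Cre virus at an moi near 0.5 was added right after compound to cells cultured 4 h from seeding (1,000 cells/well). Luciferase activity was determined 44 h later, 15 min after substrate addition at RT.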
Numbers stand for hits; [ ] = remark or other dose.

Results for C=CCN1C(=O)CSc2ccc(C(=O)NCc3ccco3)cc21 ?
HCMV antiviral: inactive; MARV entry inh: inactive; Lassa entry inh: inactive; FMDV inh: inactive; HCV inhibitor: inconclusive

What do the screens show for `CC(C)N1C(=O)C(Cc2nc3ccccc3c(=O)n2-c2ccccc2)c2ccccc21` (stereo not drawn)?
HCMV antiviral: -72; MARV entry inh: inactive; Lassa entry inh: inconclusive; FMDV inh: inactive; HCV inhibitor: inconclusive

How did COc1ccc(-c2ccc(CN3C(C(C)C)C(=O)N(Cc4cn(CCC5OCCO5)nn4)CCS3(=O)=O)cc2)cn1 (stereo not drawn) do in these assays?
Lassa entry inh: inactive

How did Cc1ccc(Cn2c(C(CO)Nc3nc(-c4ccc(F)cc4)cs3)nc3ccccc32)cc1 (stereo not drawn) do in these assays?
HCMV antiviral: -60.2; FMDV inh: inactive; HCV inhibitor: inconclusive

Results for COc1cccc(NC(=O)CSc2nc3ccccc3c(=O)n2C)c1 ?
HCMV antiviral: inconclusive; FMDV inh: inactive; HCV inhibitor: 22.4µM

How did CCOc1ccc(CNS(=O)(=O)c2cc(-c3cc(C)no3)ccc2OC)cc1OC do in these assays?
HCMV antiviral: inactive; MARV entry inh: inconclusive; Lassa entry inh: inactive; FMDV inh: inactive; HCV inhibitor: inactive

Results for O=C(Nc1ccc([N+](=O)[O-])cc1Cl)c1cccc([N+](=O)[O-])c1 ?
HCMV antiviral: inactive; FMDV inh: inactive

What do the screens show for `COc1ccc2c(c1)c(CC(=O)Nc1cccc(F)c1C)c(C)n2C(=O)c1ccc(Cl)cc1`?
HCMV antiviral: inactive; MARV entry inh: inactive; Lassa entry inh: inconclusive; FMDV inh: inactive

What do the screens show for `O=C(CCC(=O)N1CCOc2ccc(Cl)cc21)NCCCN1CCN(c2ccccc2F)CC1`?
HCMV antiviral: inactive; FMDV inh: inconclusive; HCV inhibitor: inconclusive

What do the screens show for `Cc1cccc(NC(=O)c2cc3c(=O)n(Cc4cccnc4)ccc3nc2C)c1`?
HCMV antiviral: inactive; Lassa entry inh: inactive; FMDV inh: inactive

What do the screens show for `CCC(N)C(O)c1ccc(O)c(O)c1` (stereo not drawn)?
FMDV inh: inactive

What do the screens show for `CCN(CC)CCNC(=S)N1CCn2c(nc3ccccc32)C1`?
HCMV antiviral: inactive; MARV entry inh: inconclusive; Lassa entry inh: inconclusive; FMDV inh: inactive; HCV inhibitor: inactive

What do the screens show for `Cc1nn(-c2ccccc2Cl)c(Cl)c1/C=N/Nc1cccc(C(=O)O)c1`?
HCMV antiviral: inactive; MARV entry inh: inconclusive; Lassa entry inh: inconclusive; FMDV inh: 7.1µM; HCV inhibitor: inactive

Results for O=C(Cn1cncn1)NCC1Cc2cc(-c3ccsc3)cc(Cl)c2O1 (stereo not drawn) ?
FMDV inh: inactive

How did CC(C)Sc1nc(-c2ccccc2)cc(=O)[nH]1 do in these assays?
HCMV antiviral: inactive; MARV entry inh: inactive; Lassa entry inh: inactive; FMDV inh: inactive; HCV inhibitor: inactive

How did CCOc1ccc(Cl)cc1CSc1n[nH]c(C)n1 do in these assays?
HCMV antiviral: -72; MARV entry inh: inactive; Lassa entry inh: inactive; FMDV inh: inactive; HCV inhibitor: inconclusive

Results for COc1ccccc1Cc1noc(-c2cc(Cl)ccc2OC)n1 ?
HCMV antiviral: inactive; MARV entry inh: inactive; Lassa entry inh: inactive; FMDV inh: inactive; HCV inhibitor: 7.1µM

Results for Cc1cc(NC(=O)c2cc3cccc([N+](=O)[O-])c3[nH]2)ccc1F ?
HCMV antiviral: inconclusive; FMDV inh: inactive; HCV inhibitor: 11µM

Results for O=C(NC(Cc1ccc(O)cc1)C(=O)N=Nc1c(O)[nH]c2ccccc12)c1ccccc1 (stereo not drawn) ?
HCMV antiviral: -82.8; MARV entry inh: inactive; Lassa entry inh: inactive; FMDV inh: inactive; HCV inhibitor: inactive

Results for Cc1ccc(N2CCN(C(=O)c3nn(C)c4c3CSc3ccccc3-4)CC2C)cc1 (stereo not drawn) ?
HCMV antiviral: inactive; MARV entry inh: inactive; Lassa entry inh: inconclusive; FMDV inh: inactive

What do the screens show for `Cc1ccc(Cn2c(=O)n(-c3ccccc3)c(=O)c3ccc(C(=O)NCc4ccco4)cc32)cc1`?
HCMV antiviral: -60.9; MARV entry inh: inactive; Lassa entry inh: inactive; FMDV inh: inactive; HCV inhibitor: inactive[8.37 µM]

Results for COCC(=O)Nc1cc(C(=O)N2CCc3c(Cl)cccc3C2)c2c(c1)nc(-c1ccncc1)n2C ?
FMDV inh: inactive

What do the screens show for `COc1ccc(-c2ccc(CCC(=O)O)n2CC(=O)Nc2cccc(Cl)c2C)cc1`?
HCMV antiviral: inactive; MARV entry inh: inactive; Lassa entry inh: inactive; FMDV inh: inactive

What do the screens show for `O=c1[nH]c(CSc2nc3ccccc3[nH]2)nc2c1cnn2-c1ccccc1`?
HCMV antiviral: -86; MARV entry inh: inconclusive; Lassa entry inh: inconclusive; FMDV inh: 22µM; HCV inhibitor: inconclusive

Results for C#Cc1ccc(NC(=O)C2(C)CCN2C(=O)Cc2ccc(C(C)C)cc2)cc1 (stereo not drawn) ?
HCMV antiviral: -82; FMDV inh: inconclusive

What do the screens show for `CCOc1ccc(CCNC(=O)CN2C(=O)COc3ccc(S(=O)(=O)N4CCC(C)CC4)cc32)cc1`?
HCMV antiviral: inactive; MARV entry inh: inactive; Lassa entry inh: inactive; FMDV inh: inactive

How did OC(c1ccc(Cl)cc1)c1nnc(Nc2ccc(F)c(Cl)c2)s1 (stereo not drawn) do in these assays?
HCMV antiviral: -63

Results for CC(=O)Nc1ccc(Nc2ccc(S(=O)(=O)C(F)(F)F)cc2[N+](=O)[O-])cc1 ?
HCMV antiviral: -97.0; MARV entry inh: inactive; Lassa entry inh: inactive; FMDV inh: inactive; HCV inhibitor: inactive

How did Cc1ccc(C)c(NC(=O)CN(C)C(=O)c2ccc3[nH]c4c(c3c2)CC(C)CC4)c1 (stereo not drawn) do in these assays?
HCMV antiviral: inactive; MARV entry inh: inactive; Lassa entry inh: 0.562µM; FMDV inh: inactive; HCV inhibitor: inactive

Results for COc1ccc([C@H]2NC(=O)C[C@@H]2C(=O)N2CCOCC2)cc1 ?
HCMV antiviral: inactive

How did O=[N+]([O-])c1ccc(C[n+]2cccc3ccc4cccnc4c32)cc1 do in these assays?
HCMV antiviral: -96; MARV entry inh: inconclusive; Lassa entry inh: inactive; FMDV inh: inactive; HCV inhibitor: inconclusive

What do the screens show for `Cc1cc(=O)n(CC(=O)N2CCN(c3ccc(F)cc3)CC2)c2c1c(C)nn2C`?
HCMV antiviral: inactive; Lassa entry inh: inconclusive; FMDV inh: 28.2µM

What do the screens show for `O=C1[C@H]2[C@@H]3[C@@H](O)[C@H](O)CC(=NOCc4ccccc4)[C@H]3CC[C@H]2C(=O)N1C[C@@H]1CCCO1`?
MARV entry inh: inactive

Results for CC(C)N(C(=O)CCl)c1ccccc1 ?
HCMV antiviral: inactive; FMDV inh: inconclusive; HCV inhibitor: 10µM

How did CCOC(=O)C(C)=NNC(C)=O do in these assays?
MARV entry inh: inactive

What do the screens show for `O=C(COC(=O)CSc1ccc(Cl)cc1)Nc1ccccc1`?
HCMV antiviral: inactive; FMDV inh: inactive; HCV inhibitor: 14µM

How did COc1ccc(COC(=O)C2=C(C)NC(=O)NC2c2cccc(Br)c2)cc1 (stereo not drawn) do in these assays?
HCMV antiviral: inactive; FMDV inh: inconclusive; HCV inhibitor: 10µM
